In the supplement of paper PMC8975748:
Where a name gives a salt, the structure may show the parent alone.

What follows are compounds tested on Saccharomyces cerevisiae BY4741 SeMeCo community (assay: z-score of subpopulation abundance vs DMSO median, subpopulation auxotrophic for UM; higher = larger share of this subpopulation than in DMSO controls). Conditions: 10 µM; 24 h; SM minimal medium; subpopulation (auxotrophy): UM.
Protocol: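 Fluorescent four-plasmid SeMeCo (self-establishing metabolically cooperating S. cerevisiae BY4741 community; plasmids pH-mRuby2, pL-mWasabi, pU-eCFP, pM-TagRFP657) was grown 24 h in minimal SM medium with each Selleck FDA-approved drug at 10 µM in 384-well plates. Cells were fixed and imaged by high-content confocal microscopy. For each auxotrophic subpopulation (and the prototroph), a z-score gives the deviation from the DMSO vehicle-control population median.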

| Structure (SMILES) | z-score of subpopulation abundance |
| --- | --- |
| CN1c2ccccc2C(NCCCCCCC(=O)O)c2ccc(Cl)cc2S1(=O)=O (stereo not given) [Tianeptine sodium] | 0.21 |
| CN[C@@H]1[C@@H](O)[C@@H](O[C@@H]2[C@@H](O)[C@H](O[C@H]3O[C@H]([C@@H](C)O)[C@@H](O)[C@H](O)[C@H]3N)[C@@H](N)C[C@H]2N)OC[C@]1(C)O [Geneticin (G418 Sulfate)] | -0.56 |
| CCOC(=O)Nc1ccc(NCc2ccc(F)cc2)cc1N [Retigabine 2HCl] | -0.52 |
| NC(=O)CN1CCCC1=O [Piracetam] | 0.74 |
| COc1ccc2c(c1)[C@]13CCCC[C@@H]1[C@H](C2)N(C)CC3 [Dextromethorphan hydrobromide hydrate] | -0.52 |
| COc1ccc2[nH]cc(CCN)c2c1 [5-Methoxytryptamine] | 1.16 |
| COc1ccc(C(CN(C)C)C2(O)CCCCC2)cc1 (stereo not given) [Venlafaxine HCl] | 0.66 |
| CCN1CC2(OC(=O)c3ccccc3NC(C)=O)CCC(OC)C34C1C(CC23)C1(O)CC(OC)C2CC4C1(O)C2OC (stereo not given) [Lappaconitine] | 0.23 |
| C=C(C)[C@H]1Cc2c(ccc3c2O[C@@H]2COc4cc(OC)c(OC)cc4[C@@H]2C3=O)O1 [Rotenone (Barbasco)] | 0.29 |
| CC[C@@]1(O)C(=O)OCc2c1cc1n(c2=O)Cc2cc3ccccc3nc2-1 [Camptothecin] | 0.1 |
| CC[N+](C)(CC)CCOC(=O)C(O)(c1ccccc1)c1ccccc1 [Methylbenactyzine Bromide] | -0.66 |
| CN(C)[C@@H]1C(=O)C(C(N)=O)=C(O)[C@@]2(O)C(=O)C3=C(O)c4c(O)cccc4[C@@](C)(O)[C@H]3[C@H](O)[C@@H]12 [Oxytetracycline (Terramycin)] | -0.17 |
| C[C@@H]1O[C@@H](O[C@H]2C[C@@H](O)[C@]3(CO)[C@H]4[C@H](O)C[C@]5(C)[C@@H](C6=CC(=O)OC6)CC[C@]5(O)[C@@H]4CC[C@]3(O)C2)[C@H](O)[C@H](O)[C@H]1O [Ouabain] | 0.06 |
| C[CH2][Hg][S]c1ccccc1C(=O)[O-].[Na+] [Thimerosal] | 6.06 |
| C=C[C@H]1CN2CC[C@H]1C[C@H]2[C@H](O)c1ccnc2ccccc12 [Cinchonidine] | 0.45 |
| CCCCCCCCCCCCCCCC[n+]1ccccc1 [Cetylpyridinium Chloride] | 3.46 |
| NCC(O)c1ccc(O)cc1 (racemic) [(+,-)-Octopamine HCl] | -0.79 |
| CC(=O)O[C@H]1C[C@@H]2CC[C@@H]3[C@H](CC[C@@]4(C)[C@H]3C[C@H]([N+]3(C)CCCCC3)[C@@H]4OC(C)=O)[C@@]2(C)C[C@@H]1[N+]1(C)CCCCC1 [Pancuronium dibromide] | -0.06 |
| Oc1cc(Cl)ccc1Oc1ccc(Cl)cc1Cl [Triclosan] | -2.84 |
| COc1ccc(C=O)cc1 [p-Anisaldehyde] | -0.71 |

| Structure (SMILES) | z-score of subpopulation abundance |
| --- | --- |
| CCC1=C[C@H]2CN3CCc4c([nH]c5ccccc45)[C@](C(=O)OC)(C2)[C@H]13 [Catharanthine] | 0.1 |
| N[C@@H]1C[C@H]1c1ccccc1 [Tranylcypromine (2-PCPA) HCl] | -0.34 |
| O=c1[nH]c2ccccc2n1CCCN1CCC(n2c(=O)[nH]c3cc(Cl)ccc32)CC1 [Domperidone] | 0.56 |
| CC(C)N(CCC(C(N)=O)(c1ccccc1)c1ccccn1)C(C)C (stereo not given) [Disopyramide] | -0.64 |
| COc1ccc(C(CN(C)C)C2(O)CCCCC2)cc1 (stereo not given) [Venlafaxine] | 0.35 |
| O=[N+]([O-])C(Br)(CO)CO [Bronopol] | -0.1 |
| CN(C)[C@@H]1C(=O)C(C(N)=O)=C(O)[C@@]2(O)C(=O)C3=C(O)c4c(O)ccc(Cl)c4[C@@](C)(O)[C@H]3C[C@@H]12 [Chlortetracycline HCl] | -0.66 |
| CC(=O)OCC1=C(C(=O)O)N2C(=O)C(N)C2SC1 (stereo not given) [7-Aminocephalosporanic acid] | 0 |
| COC(=O)C1=CCCN(C)C1 [Arecoline HBr] | 0.61 |
| O=C(O[C@H]1C[N+]2(CCCOc3ccccc3)CCC1CC2)C(O)(c1cccs1)c1cccs1 [Aclidinium Bromide] | 0.73 |
| N#Cc1nn(-c2c(Cl)cc(C(F)(F)F)cc2Cl)c(N)c1[S+]([O-])C(F)(F)F (stereo not given) [Fipronil] | -0.68 |
| C[N+]1(C)[C@@H]2C[C@@H](OC(=O)[C@H](CO)c3ccccc3)C[C@H]1[C@@H]1O[C@@H]12 [Methscopolamine] | 1.32 |
| C=CCN1C[C@H](C(=O)N(CCCN(C)C)C(=O)NCC)C[C@@H]2c3cccc4[nH]cc(c34)C[C@H]21 [Cabergoline] | -0.17 |
| CN(C)C(=O)Oc1cccc([N+](C)(C)C)c1 [Neostigmine Bromide] | -0.71 |
| CN(C)C(=O)Oc1ccc[n+](C)c1 [Pyridostigmine Bromide] | 0.25 |
| Cn1cc(C2=C(c3cn(C4CCN(Cc5ccccn5)CC4)c4ccccc34)C(=O)NC2=O)c2ccccc21 | 0.73 |
| CC[C@H]1[C@@H]2C[C@H]3[C@@H]4N(C)c5ccccc5[C@]45C[C@@H]([C@@H]2[C@H]5O)N3[C@@H]1O [Ajmaline] | -0.04 |
| CC(NC(C)(C)C)C(=O)c1cccc(Cl)c1 (stereo not given) [Amfebutamone (Bupropion) HCl] | -0.25 |
| CCN(C)C(=O)Oc1cccc([C@H](C)N(C)C)c1 [Rivastigmine] | 0.75 |
| CC(C)=CCOc1c2occc2cc2ccc(=O)oc12 [Imperatorin] | 0.52 |
